A549 viability: kills or reduces viability of A549 cells in Nrf2 counter-screen. Potency, µM (highest dose often 46 µM), hits mostly inhibitors. A549 ARE-Fluc cells, CellTiter-Fluor viability, 18-24 h. 390,000 tested, 0.16% active. AID 504648
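A549 ARE_Fluc cells in 5% FBS OPTI-MEM were exposed to compounds in concentration-response for 18-24 h at 37 deg C. Viability was read by CellTiter-Fluor fluorescence (Ex 405/Em 525) after 30 min, before the luciferase read.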
ELG1 DNA repair: blocks ELG1-dependent DNA repair in HEK293T cells; HEK293T ELG1-luciferase reporter, luminescence, 16 h; DNA damage induced by 5-fluorouridine; Potency, µM (series often up to 46.1 µM), hits mostly inhibitors; 330,000 tested, 2.3% active; also: nearly all actives have a fitted effect of over 55% in size
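Overnight (16 hr) co-exposure of 2,000 cells/well to 5-fluorouridine and compound at 37 °C preceded detection. Luciferase was quantified via ONE-Glo luminescence; loss of signal denotes inhibition.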
Nrf2 block: inhibitors of Nrf2 signaling. A549 ARE-Fluc reporter, luciferase luminescence, 18-24 h. Potency, µM (top dose mostly 46 µM), usual class: inhibitors. 360,000 tested, 2.1% active. AID 504444; also: nearly all actives have a fitted effect of over 60% in size
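Quantitative HTS in A549 cells stably bearing an antioxidant response element-firefly luciferase construct. Inhibition of Nrf2-driven transcription was scored by luminescence after 18-24 h of compound exposure at 37 °C.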
Nrf2 activator: Nrf2 pathway activation | AREc32 ARE-luciferase reporter (MCF7-derived line), luminescence, 24 h | AID 624171 | Potency, µM (top dose mostly 46.1 µM), usual class: activators | 410,000 tested, 0.31% active; also: nearly all actives have a fitted effect of over 65% in size
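Each well held 1000 AREc32 cells, which were incubated with compound for 24 hr at 37 deg C after overnight attachment, and ARE reporter activity was quantified by firefly luciferase luminescence.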
Numbers stand for hits; - = inactive; ? = inconclusive; . = no result shown; [ ] = remark or other dose. In the library only some 3.7% were active in any assay of this set; here they are far more common. Calls follow the shape of the dose curve; as a rule, active = well fitted curve in the direction sought with a large enough effect; inconclusive = small, poorly fitted or top-dose-only effect, or another doubt; inactive = no such curve, though single readings can be large; an effect the other way counts as inactive or inconclusive.

SMILES | A549 viability | ELG1 DNA repair | Nrf2 block | Nrf2 activator
COC(=O)CSc1nc(COc2ccccc2)nc2ccccc12 | - | - | ? | -
O=C(CCC1CCCC1)Nc1ccc(C(=O)NCc2cccnc2)cc1 | - | 16µM | - | -
CCCNC(=O)c1ccc(N2CCC3(CC2)CC(c2ccccc2)=NO3)c(NC(=O)Cc2ccc(F)cc2)c1 | - | 21µM | - | -
O=C(COc1ccc(Cl)cc1Cl)NCC1(N2CCOCC2)CCCCC1 | - | ? | 23µM | -
O=C(NCc1ccccc1Cl)C1CCCN(c2ncnc3onc(-c4ccc(F)cc4)c23)C1 (stereo not given) | - | . | - | -
COc1ccc(C2/C=C\CN(C(=O)C3CC3)C(C)C(=O)N2Cc2ccc(F)cc2)cc1 (stereo not given) | - | . | - | .
Cc1[nH]c2ccc(C(=O)NCCN3CCOCC3)cc2c1C | - | ? | - | -
O=C(NCc1cccs1)c1cc(-c2cccs2)on1 | - | ? | ? | -
COc1ccc2nc(C)cc(SCC(=O)NNC(=O)COc3ccccc3)c2c1 | - | - | - | -
Nc1nc(CSC(=S)N2CCN(c3ccccc3)CC2)nc(Nc2ccc(F)cc2)n1 | - | ? | 21µM | -
CCCc1ccc(OCc2nc(-c3ccc(NC(=O)c4ccco4)cc3)no2)cc1 | - | ? | - | -
N#Cc1ccc(CN2CCN(C(=O)CNC(=O)Cc3cccc4ccccc34)CC2)cc1 | - | - | 5.8µM | -
O=C(/C=C/Nc1ccc(F)c(Cl)c1)c1ccccc1 | - | ? | ? | 11.2µM
O=C(Nc1nc(-c2ccncc2)cs1)C1c2ccccc2Oc2ccccc21 | ? | - | 14.6µM | -
CC(C)(C)NC(=O)C(c1ccc(-c2ccccc2)cc1)N(C[C@H]1CC[C@@H]([C@@H]2CC[C@H](CO)O2)O1)C(=O)c1cccc(Cl)c1 (stereo not given in full) | ? | ? | 23.1µM | -
CN1C/C(=C\c2ccc(N3CCOCC3)cc2)C(=O)/C(=C/c2ccc(N3CCOCC3)cc2)C1 | - | ? | - | 11.2µM
Cc1ccc(-c2nc(N/N=C/c3ccncc3)c3ccccc3n2)cc1 | - | ? | ? | -
CC1CCCCC12NC(=O)N(CC(=O)N1CCN(Cc3ccc(C#N)cc3)CC1)C2=O (stereo not given) | - | - | 5.8µM | -
C=C(C(=O)c1ccccc1)C(C)C(=C)C(=O)c1ccccc1 | ? | 20.6µM | ? | ?
Cc1ccccc1C(=O)Nc1ccccc1C(=O)N/N=C\c1ccco1 | - | - | - | ?
COc1ccc(CN(C)C(=O)C(Cc2ccccc2)NC(=O)c2ccccc2)cc1F (stereo not given) | - | 15µM | - | -
O=C(Cn1cnc2c(nnn2Cc2ccccc2)c1=O)Nc1ccc2c(c1)OCCO2 | - | - | - | -
O=C(COC(=O)COc1ccccc1)NCCC1=CCCCC1 | - | - | - | -
Cc1ccc(NC(=O)c2ccc(CN3CCc4ccccc4C3)cc2)cc1 | - | - | ? | -
O=C(Nc1ccc(Br)cc1)c1cccc(OC(=S)N2CCOCC2)c1 | - | - | 16µM | -
SMILES | A549 viability | ELG1 DNA repair | Nrf2 block | Nrf2 activator
N=c1c(C(=O)NCCc2ccccc2)cc2c(=O)n3ccccc3nc2n1Cc1ccco1 | - | 20.6µM | - | -
CCOc1ccc2c(c1)c(=O)c(C(=O)c1ccc3c(c1)OCO3)cn2Cc1cccc(F)c1 | ? | . | - | -
CC[n+]1c(/C=C2\C=C(C)CC(C)(C)C2)sc2ccccc21 | -[1.84 µM] | - | 16µM | ?
COc1cc(/C=N/NC(=O)c2ccncc2)ccc1OC(=O)c1ccccc1Cl | - | - | ? | -
Cn1c(N)c(C(=O)COC(=O)C2Cc3ccccc3CN2S(C)(=O)=O)c(=O)n(C)c1=O (stereo not given) | . | . | . | -
O=c1[nH]c(SCc2nc3ccccc3n2Cc2ccccc2)nc2ccccc12 | - | ? | ? | -
Cc1cc(C)n(-c2nc(NCCO)c3c4c(sc3n2)CCCC4)n1 | - | ? | . | -
O=C(/C=C/c1ccc(Cl)cc1Cl)N1CCN(c2ccc([N+](=O)[O-])c(N3CCOCC3)c2)CC1 | - | - | - | -
CCOc1ccc(CN(C)c2nc(-c3cccnc3)nc3ccccc23)cc1OC | ? | 18µM | ? | -
COc1cccc(/C=N/Nc2nc(Nc3ccc([N+](=O)[O-])cc3)nc(N3CCCC3)n2)c1O | ? | 6.5µM | - | -
COc1ccc(CCN(C)C(=O)c2cc(S(=O)(=O)NCc3ccccc3)ccc2C)cc1OC | - | 8.2µM | 16µM | -
COc1cc2c(cc1NC(=O)CN(C)Cc1ccc(OC)c(OC)c1)oc1ccccc12 | - | 15µM | 16µM | -
NC(=O)c1cc([N+](=O)[O-])ccc1NCC1CCCCC1 | - | ? | - | -
CCOc1ccc(N(C)S(=O)(=O)c2cc(-c3cc(C)no3)ccc2C)cc1 | - | ? | 18µM | -
COC(=O)COc1ccccc1C(=O)Nc1ccc(OC)cc1 | - | - | - | -
CCOC(=O)C1=C(Nc2ccc(OC)cc2)C(N)=NC1=N | . | . | . | -
O=C(COc1ccccc1[N+](=O)[O-])N/N=C/c1ccccn1 | - | - | - | 11µM
Cc1c(/C=N\NC(=O)C2COc3ccccc3O2)c2ccccc2n1C (stereo not given) | - | - | ? | -[9.22 µM]
Oc1ccc(N2CCN(c3nnnn3-c3ccccc3)CC2)cc1 | - | ? | - | -
COc1ccc(S(=O)(=O)n2cnc3cc(C)c(C)cc32)cc1 | - | 13µM | - | -
COc1ccc(NC(=O)Cc2nnc(SCC(=O)Nc3nccs3)n2C)cc1 | - | - | - | -
Cn1c2ccccc2c(=O)c2ccc(NCc3ccc4c(c3)OCO4)cc21 | - | . | 26µM | -
O=C(CSc1nnc(-c2cccnc2)o1)Oc1ccccc1 | - | ? | - | -
CCCCn1c(N)c(-c2nc3ccccc3s2)c2c([N+](=O)[O-])nn(C)c(=O)c21 | - | 1µM | - | -
Cc1oc(-c2ccccc2Cl)nc1Cn1c(SCc2cccc(F)c2)nc2cccnc21 | - | . | ? | -
CCN(CCO)c1ccc(N=Nc2cc(C)[nH]n2)cc1 | 9.2µM | ? | ? | -
Cn1c(=O)c2c(nc(NCc3ccco3)n2C)n(C)c1=O | - | - | - | -

Assay outcomes (PubChem BioAssay)
